Here are results for 11 compounds from PubChem BioAssay (NCI).

Among the test systems are HOP-92 NSCLC; RXF 393 renal; SK-MEL-5 melanoma; SK-MEL-28 melanoma; CCRF-CEM leukemia; OVCAR-8 ovarian; OVCAR-4 ovarian; T-47D breast; MDA-MB-435 melanoma; SW-620 colon; MCF7 breast; HCT-116 colon; HCC-2998 colon; KM12 colon; CAKI-1 renal; IGROV1 ovarian; EKVX NSCLC; A549/ATCC NSCLC.
What all share (test): NCI-60 one-dose screen, 48 h (100 = growth as untreated, 0 = no growth, -100 = all killed)
What all share (conditions): 10 µM

The panel holds about 83,000 compounds, 20% with a hit somewhere; the sample as a whole holds those more often.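 96-well plates, one dose, 48 hours. Percent growth reported; active if below 10.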 Values without a mark were called inactive. Calls of active or inactive are those of the source.

As to `COc1ccc(Cn2cc(C#N)c(N)c2C(C)=O)c(OC)c1`, the growth in the test on HOP-92 NSCLC was 85.7%; in the test on RXF 393 renal, 107%; with SK-MEL-5 melanoma it was 99.1%; in the test on SK-MEL-28 melanoma it was 109%; in the test with CCRF-CEM leukemia, 105%; in the test with OVCAR-8 ovarian, 104%. The growth with OVCAR-4 ovarian is 110%; in the test on T-47D breast, 106%; in the test on MDA-MB-435 melanoma, 108%; with SW-620 colon it was 106%; in the test on MCF7 breast, 101%; in the test with HCT-116 colon it was 99.2%. Besides, the growth in the test on HCC-2998 colon and in the test with KM12 colon was 106% each time.
With `Cn1cc(-c2cc3nc(-c4c[nH]c5ccccc45)cc(N)n3n2)c2cc(Cl)ccc21`, the growth is -81% (active) with HOP-92 NSCLC; -82.7% (active) with RXF 393 renal; -99% (active) with SK-MEL-5 melanoma; -98.7% (active) in the test with CAKI-1 renal; -12.6% (active) in the test with CCRF-CEM leukemia; -73.8% (active) in the test with OVCAR-4 ovarian. The growth is -85.5% (active) in the test on T-47D breast; -93.1% (active) in the test with MDA-MB-435 melanoma; -61% (active) in the test on SW-620 colon; -85.9% (active) with MCF7 breast; -84.6% (active) with HCT-116 colon; -82.2% (active) in the test on KM12 colon.
As to `Cn1cc(-c2nnc(N)nc2-c2c[nH]c3ccc(F)cc23)c2cc(Br)cnc21`, the growth in the test with HOP-92 NSCLC is 26.4%; in the test on RXF 393 renal it was 38.7%; in the test on SK-MEL-5 melanoma, 81.9%; in the test on CCRF-CEM leukemia, 35.4%; in the test with OVCAR-8 ovarian, 71.5%; in the test with OVCAR-4 ovarian, 59.6%. For the same compound, the growth in the test with IGROV1 ovarian was 50.4%; in the test with T-47D breast, 44.1%; in the test with MDA-MB-435 melanoma, 67.2%; in the test on SW-620 colon it was 68.5%; in the test with MCF7 breast, 27.7%; in the test with HCT-116 colon it was 59.2%. The growth in the test on KM12 colon is 61.5%.
As for `COc1cc2oc(-c3cccc(C(=O)Nc4ccc(Cl)cc4)c3)cc(=O)c2c(OCCNC(=O)[C@@H](N)CO)c1OC`, the growth in the test with HOP-92 NSCLC was -2.3% (active); in the test on RXF 393 renal, 41.5%; with SK-MEL-5 melanoma it was -81.9% (active); with EKVX NSCLC it was 54.7%; in the test on CAKI-1 renal, 45.9%; in the test with CCRF-CEM leukemia it was -37.9% (active). Besides, the growth in the test on OVCAR-8 ovarian was 26.3%; in the test on OVCAR-4 ovarian, 86.7%; in the test on T-47D breast, 31.3%; in the test on MDA-MB-435 melanoma, 15.7%; with SW-620 colon, -37.7% (active); in the test with MCF7 breast it was -51.8% (active). Besides, the growth in the test with HCT-116 colon was 23.6%; in the test on KM12 colon it was 35.2%.
Take `Fc1ccc(-c2csc(Nc3cccc(Nc4nc(-c5ccc(F)cc5)cs4)c3)n2)cc1`: the growth is 39.2% with HOP-92 NSCLC; 62.8% in the test with A549/ATCC NSCLC; 75.5% with RXF 393 renal; 61.2% in the test with SK-MEL-5 melanoma; 39.8% in the test with EKVX NSCLC; 59.1% in the test with CCRF-CEM leukemia. The growth is 55.7% with OVCAR-4 ovarian; 7.43% (active) in the test with T-47D breast; 63.1% in the test on MDA-MB-435 melanoma; 70.3% with SW-620 colon; 24.7% in the test with MCF7 breast; 57.7% with HCT-116 colon. In addition, the results for the growth in the test with HCC-2998 colon and in the test on KM12 colon were 35.2% and 37.6%, respectively.
For the compound `CC1(C)CC[C@]2(C(=O)O)CC[C@]3(C)C(=CCC4[C@@]5(C)C[C@@H](O)[C@@H]6OC(c7cccc(F)c7)OC[C@@]6(C)C5CC[C@]43C)C2C1` (some centres undefined), the growth in the test with HOP-92 NSCLC was 41.9%; in the test on RXF 393 renal, 67.2%; with SK-MEL-5 melanoma, 45.9%; in the test on SK-MEL-28 melanoma, 66%; with CCRF-CEM leukemia, 32%; in the test with OVCAR-4 ovarian it was 54.6%. The growth with T-47D breast is 38.9%; with MDA-MB-435 melanoma, 58.1%; in the test with SW-620 colon, 31%; with MCF7 breast it was 21.5%; in the test with HCT-116 colon, 9.3% (active); in the test with KM12 colon, 21.3%.
In the case of `C#C[C@]1(O)CC[C@H]2[C@@H]3CC=C4c5sc(Nc6ccc(N(C)C)cc6)nc5CC[C@]4(C)[C@H]3CC[C@@]21C`, the growth with HOP-92 NSCLC was 9.62% (active); in the test on RXF 393 renal, -51.3% (active); in the test with SK-MEL-5 melanoma, 0.6% (active); in the test with SK-MEL-28 melanoma it was -21.6% (active); with EKVX NSCLC, 24.7%; in the test with CAKI-1 renal, 2.6% (active). Moreover, the growth is -1.45% (active) with CCRF-CEM leukemia; 36.1% in the test with OVCAR-4 ovarian; 28.6% in the test with T-47D breast; 5.17% (active) in the test with MDA-MB-435 melanoma; 4.36% (active) with SW-620 colon; -36.2% (active) with MCF7 breast. Also, the growth in the test on HCT-116 colon was -77.9% (active); in the test with HCC-2998 colon, 33.4%; with KM12 colon, 2.83% (active).
For the compound `O=C(c1ccc(Cl)cc1)C(c1c[nH]c2ccccc12)c1c[nH]c2ccccc12`, the growth in the test with HOP-92 NSCLC is -15.7% (active); in the test on A549/ATCC NSCLC, 4.91% (active); with RXF 393 renal it was -82.1% (active); in the test with SK-MEL-5 melanoma, -58.3% (active); in the test with SK-MEL-28 melanoma, -92.5% (active); in the test with CCRF-CEM leukemia, 2.45% (active). For the same compound, the growth in the test with OVCAR-4 ovarian was 7.15% (active); with IGROV1 ovarian it was -19.4% (active); with T-47D breast, -30.6% (active); in the test on MDA-MB-435 melanoma, -68.6% (active); in the test with SW-620 colon, -52.6% (active); with MCF7 breast, -69.3% (active). The results for the growth in the test with HCT-116 colon, in the test on HCC-2998 colon and in the test on KM12 colon were -91.4% (active), -89.6% (active) and -5.68% (active), respectively.
For the compound `O=C1S/C(=C\c2ccc([N+](=O)[O-])cc2)C(=O)N1CCN1CCCCC1`, the growth with HOP-92 NSCLC is 146%; in the test on A549/ATCC NSCLC it was 110%; in the test with RXF 393 renal it was 132%; in the test on SK-MEL-5 melanoma, 101%; with CCRF-CEM leukemia, 116%; in the test with OVCAR-8 ovarian it was 105%. Moreover, the growth is 111% in the test with OVCAR-4 ovarian; 112% in the test on IGROV1 ovarian; 95.6% in the test with T-47D breast; 102% in the test on MDA-MB-435 melanoma; 113% in the test on SW-620 colon; 94.2% in the test on MCF7 breast. Moreover, the growth in the test on HCT-116 colon and in the test on KM12 colon was 105% throughout.
`Cn1cc(-c2cc(N)n3nc(-c4cn(C)c5ccccc45)cc3n2)c2cc(F)ccc21`: the growth is -78.4% (active) in the test with HOP-92 NSCLC; -76.3% (active) with RXF 393 renal; -87.9% (active) in the test on SK-MEL-5 melanoma; -50.1% (active) in the test with EKVX NSCLC; -80.9% (active) in the test with CAKI-1 renal; -9.43% (active) in the test with CCRF-CEM leukemia. Further, the growth was -38.2% (active) with OVCAR-4 ovarian; -50.1% (active) in the test on T-47D breast; -81.1% (active) in the test on MDA-MB-435 melanoma; -54.4% (active) in the test on SW-620 colon; -56.2% (active) in the test on MCF7 breast; -92.1% (active) in the test with HCT-116 colon. Besides, in the test on KM12 colon, the growth is -69.1% (active).
In the case of `COC(=O)CNC(=O)COc1c(OC)c(OC)cc2oc(-c3cccc(C(=O)Nc4ccc(Cl)cc4)c3)cc(=O)c12`, the growth is 39.1% in the test with HOP-92 NSCLC; 45.9% with RXF 393 renal; 4.43% (active) in the test on SK-MEL-5 melanoma; 55.8% in the test with CAKI-1 renal; 94.7% in the test on CCRF-CEM leukemia; 6.23% (active) in the test with OVCAR-4 ovarian. Moreover, the growth in the test with T-47D breast is 37.9%; in the test on MDA-MB-435 melanoma it was 28.5%; with SW-620 colon, 51.4%; in the test with MCF7 breast, 22.5%; in the test on HCT-116 colon, 43.8%; in the test on HCC-2998 colon, 74.2%. Besides, the growth with KM12 colon was 41.5%.
